Source: PubChem BioAssay (NCI)
About 79,000 compounds went through this panel and 15% of them were active in at least one assay; those are over-represented in the sample as a whole. Calls of active or inactive are those of the source. Cut-off read from the data, not from the text of the source: active = growth inhibition above about 70%; inactive = the rest.

Tests used:
[1] = NCI Yeast Anticancer Drug Screen. Data for the rad50 strain (AID 155);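 note: 0% = growth of vehicle-only cultures of the same strain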; conditions: S. cerevisiae rad50 strain growth inhibition; at 50.0 µM; active compounds read high
How it was run: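 Inhibition values express reduced yeast growth in compound-treated cultures relative to vehicle-treated controls.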

[2] = NCI Yeast Anticancer Drug Screen. Data for the mec2-1 strain (AID 157); conditions: S. cerevisiae mec2-1 strain, at 50.0 µM, active compounds read high
How it was run: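 Strain: mec2-1 (DNA repair/cell cycle alteration). Compound exposure, then growth measured; inhibition expressed relative to vehicle.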

[3] = NCI Yeast Anticancer Drug Screen. Data for the sgs1 mgt1 strain (AID 161);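 note: 0% = growth of cultures given vehicle only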; conditions: S. cerevisiae sgs1 mgt1 strain, at 50.0 µM, active compounds read high
How it was run: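 Genetically altered yeast, compound exposure, growth inhibition relative to vehicle.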

[4] = NCI Yeast Anticancer Drug Screen. Data for the cln2 rad14 strain (AID 165);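 note: 0% = growth equal to vehicle treated cultures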; conditions: S. cerevisiae cln2 rad14 strain, at 50.0 µM, active compounds read high
How it was run: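 Compounds are applied to the cln2 rad14 yeast strain, and growth is then compared with that of vehicle-treated cultures to give inhibition.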

[5] = NCI Yeast Anticancer Drug Screen. Data for the bub3 strain (AID 167); conditions: S. cerevisiae bub3 mutant strain, at 50.0 µM, active compounds read high
How it was run: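 Steps: expose the mutant yeast strain to compound; grow alongside vehicle-treated cultures; measure growth; express inhibition against the vehicle cultures.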

[6] = NCI Yeast Anticancer Drug Screen. Data for the mlh1 rad18 strain (AID 175); conditions: S. cerevisiae mlh1 rad18 strain growth inhibition; at 50.0 µM; active compounds read high
How it was run: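 Read-out is yeast growth inhibition, calculated against vehicle-only controls. The compound was applied to a strain engineered with DNA damage repair alterations.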

Measured: growth inhibition

CC1(C(=O)O)CCC2(C)CCC3(C)C(=CC(=O)C4C5(C)CCC(OC6OC(C(=O)O)C(O)C(O)C6OC6OC(C(=O)O)C(O)C(O)C6O)C(C)(C)C5CCC43C)C2C1 (stereo unspecified)
inactive: [1] 13.6% | [2] 3.95% | [3] -2.25% | [4] 24.8% | [5] 15.8% | [6] 19.2%

Cc1ccc(Cl)cc1NC(=O)/C=C/c1ccccc1
inactive: [1] 3.05% | [2] 8.4% | [3] 6.4% | [4] -7.35% | [5] 10.5% | [6] 18.6%

CCN(CC)CCN(C(=Nc1ccccc1)N1CCCCC1)c1ccccc1
inactive: [1] 6.8% | [2] -35.2% | [3] -11.5% | [4] 19% | [5] 28.1% | [6] 19.4%

CCCCN(CCCC)CCCNC(=S)Nc1ccccc1
inactive: [1] -3.25% | [2] 24.2% | [3] 38.1% | [4] -7.25% | [5] 3.25% | [6] 36.4%

Nc1nc2nsnc2nc1N
inactive: [1] 1.9% | [2] 12.3% | [3] 13.6% | [4] -57.9% | [5] 1.2% | [6] 23.9%

CC12CCCCC1CC(=O)/C(=C\O)C2 (stereo unspecified)
inactive: [1] 12.7% | [2] 15.1% | [3] 17.9% | [4] -29.1% | [5] -11.3% | [6] 14%

O=c1[nH]nc(-c2ccc(Cl)cc2)c2cc(Cl)c(Cl)cc12
inactive: [1] -6.45% | [2] -11.3% | [3] -10.7% | [4] -57.9% | [5] -5.2% | [6] -20.7%

CCOC(=O)C1=C(C)NC(C)=C(C(=O)OCC)C1c1c(C)noc1C
inactive: [1] 19.6% | [2] 18.6% | [3] 60.7% | [4] 19.3% | [5] 6.95% | [6] 61.4%

O=C(OCC1OC(n2ccc(=O)[nH]c2=O)C(F)C1OC(=O)c1ccccc1)c1ccccc1 (stereo unspecified)
inactive: [1] 24.1% | [2] 4.3% | [3] 8.6% | [4] 17.7% | [5] 7.15% | [6] 2.3%

CC(C)COC(=N)c1ccccc1C1(O)CCCCC1
inactive: [1] -19.9% | [2] -10.1% | [3] -9.5% | [4] -18.8% | [5] 0.6% | [6] -17.6%

c1ccc([Si]2(c3ccccc3)[Si](c3ccccc3)(c3ccccc3)[Si](c3ccccc3)(c3ccccc3)[Si]2(c2ccccc2)c2ccccc2)cc1
inactive: [1] 6% | [2] -1.4% | [3] -35% | [4] -1.45% | [5] -0.45% | [6] 3.75%

Cc1cc(N(CCC#N)CCC#N)ccc1/C=C(\NC(=O)/C=C/c1ccccc1)C(=O)Nc1ccccc1Cl
inactive: [1] 32.3% | [2] 13.8% | [3] 42.1% | [4] 9.7% | [5] 1.2% | [6] 14.9%

CCOC(=O)c1ccc(NCCCc2c(C)nc(N)[nH]c2=O)cc1
inactive: [1] 5.25% | [2] 9.5% | [3] -9.15% | [4] -10.3% | [5] 34.6% | [6] -2.85%

CCCCCCCCO[Si](OCCCCCCCC)(OCCCCCCCC)OCCCCCCCC
inactive: [1] -24.6% | [2] -26.3% | [3] -16.8% | [4] 6.9% | [5] -15.2% | [6] -20.9%

OC(CCCCCCCCC(O)CN1CCCCC1)CN1CCCCC1 (stereo unspecified)
inactive: [1] 3.3% | [2] 25.6% | [3] 5.45% | [4] 11% | [5] 20.6% | [6] 15.1%

O=[N+]([O-])c1cc(C=NCCCCCCN=Cc2ccc(Cl)c([N+](=O)[O-])c2)ccc1Cl
inactive: [1] 6.9% | [2] -3.85% | [3] -9.75% | [4] -19.3% | [5] 4.35% | [6] -0.9%

C#CCOc1c(C(=O)OCC)c(=O)n(C)c2ccccc12
inactive: [1] -10% | [2] -17.1% | [3] 12.8% | [4] 9.4% | [5] 3.55% | [6] 1.7%

CCN=c1c([N+](=O)[O-])c(NC(=O)c2ccccc2)sn1CC
inactive: [1] -9.1% | [2] -5.65% | [3] -5.5% | [4] 28% | [5] -7.75% | [6] -5.7%

CCOC(=O)Cc1n[nH]c(=O)c2ccccc12
inactive: [1] -21.6% | [2] 1.4% | [3] 1.2% | [4] -21.4% | [5] -21.8% | [6] -6.95%

CC(C)NCCC(O)c1cc2ccccc2o1 (stereo unspecified)
inactive: [1] -12.8% | [2] -4% | [3] -17.6% | [4] -7.1% | [5] -35.5% | [6] 5.15%

Cc1ccc(S(=O)(=O)N/N=C/C(C)c2cccnc2)cc1 (stereo unspecified)
inactive: [1] -9% | [2] 6.8% | [3] 4% | [4] 13.6% | [5] 5.9% | [6] 7.05%

O=C(/C=C(\O)C(=O)O)/C=C(\O)c1ccc(Cl)cc1
inactive: [1] -15.7% | [2] 0.7% | [3] -27.4% | [4] -10.4% | [5] -23.8% | [6] -31.5%

CCOC(=O)C1(C(F)(F)F)N=C(CC)OC(N2CCOCC2)=N1 (stereo unspecified)
inactive: [1] -23.9% | [2] -12.6% | [3] -18.7% | [4] 10.1% | [5] -16% | [6] -27.1%

Cc1ccc(NC(=O)c2ccco2)c(C)c1
inactive: [1] -2.3% | [2] -2.55% | [3] 5.05% | [4] 2.65% | [5] 8.4% | [6] -3.1%

C=CC(C)(O)/C=C/C=C(\C)C(CC1OC1(C)C)OC(=O)/C(C)=C\C (stereo unspecified)
inactive: [1] -10.8% | [2] -16.9% | [3] 3.55% | [4] 10.3% | [5] -19.6% | [6] -64.1%

COc1ccc(C(=O)Cc2nc3nnc(N)n3nc2CC(=O)c2ccc(OC)cc2)cc1
inactive: [1] -9.35% | [2] 2.1% | [3] -0.75% | [4] -0.75% | [5] 16.4% | [6] 15.7%

CCC(=O)Oc1ccc(CCC(C)=O)cc1
inactive: [1] -0.55% | [2] -6.35% | [3] -14.2% | [4] -38.9% | [5] -10.6% | [6] 30.5%

CC(C)CCCC(C)[C@H]1CCC2[C@@H]3CCC4Cc5nc6c(nc5C[C@]4(C)C3CC[C@@]21C)CC1CC[C@@H]2C(C[C@@H](O)[C@@]3(C)C2C[C@@H]2OC4(CCC(C)CO4)C(C)[C@@H]23)[C@@]1(C)C6 (stereo partly specified)
inactive: [1] -19.6% | [2] 1.65% | [3] -21.8% | [4] -15% | [5] -10.9% | [6] -8.65%

O=S1(=O)C=CC(N/N=C\c2ccc3ccccc3n2)=C1
inactive: [1] 4.8% | [2] -11.1% | [3] -4.45% | [4] -36.8% | [5] 9.7% | [6] -7.25%

c1ccc(CC2CO2)cc1 (stereo unspecified)
inactive: [1] -2.7% | [2] -17.8% | [3] -1.4% | [4] -15.2% | [5] -0.2% | [6] -7.9%

Cn1nnnc1/C(=C/c1ccccc1)C(=O)O
inactive: [1] 12.9% | [2] -0.15% | [3] 0.1% | [4] -18.9% | [5] 12.1% | [6] 12.2%

C(/Cc1ccc2c(c1)OCO2)=N\NC1=NCCN1
inactive: [1] -8.5% | [2] -0.55% | [3] 1.55% | [4] -19.4% | [5] 5.2% | [6] 18.1%

CC(C(OC(=O)C1c2ccccc2-c2ccccc21)c1ccccc1)N(C)C (stereo unspecified)
active: [1] 99.5% | [2] 75.8% | [3] 99.5% | [4] 91.4% | [5] 99.4% | [6] 99.2%

O=c1cc(C(O)C(O)C(O)C(O)CO)[nH]c(=O)[nH]1 (stereo unspecified)
inactive: [1] 2.4% | [2] 7.1% | [3] 9% | [4] 24.9% | [5] -5.05% | [6] -4.6%

Cc1ccc(S(=O)(=O)/C(C#N)=C\N2CCNC2=S)cc1
inactive: [1] -11.7% | [2] -24.3% | [3] -6.4% | [4] 13.5% | [5] 4.4% | [6] -2.25%

Oc1ccccc1C1SCSCS1
inactive: [1] 14.8% | [2] 12.9% | [3] 14.1% | [4] -3.3% | [5] -10.4% | [6] 5.85%

O=C1C2C3C=CC(O3)C2C(=O)N1CCN1CCCCC1 (stereo unspecified)
inactive: [1] -0.75% | [2] -4.8% | [3] -0.65% | [4] 6.5% | [5] -2.15% | [6] -6.05%

COc1cc(/C=N/NC(N)=O)cc(OC)c1O
inactive: [1] -0.6% | [2] -11.8% | [3] -34.4% | [4] -14.6% | [5] 33.3% | [6] -4.75%

O=c1c(N2CCOCC2)c(N2CCOCC2)c1=O
inactive: [1] -21.6% | [2] -22.9% | [3] 0.25% | [4] 15.4% | [5] -24.4% | [6] -1.1%

NNC(=O)CCC(=O)Nc1ccc(Cl)cc1Cl
inactive: [1] -19.9% | [2] 0.65% | [3] -8.25% | [4] 26.9% | [5] 5.1% | [6] 30.9%

COc1cc(C(=O)n2ncc(C(C)=O)c2C)cc(OC)c1OC
inactive: [1] -3.75% | [2] -17.5% | [3] 12.9% | [4] 10.9% | [5] 0.3% | [6] 8.45%
